Consider 20 molecules from PubChem BioAssay.

Molecules are shown by their SMILES. Values joined by “and” are separate entries in the source; they are usually repeats but may differ in a detail not shown here. Identical values can stand only once. Active and inactive are the calls of the source.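 How the source made its calls, unless noted: active means compounds whose cell count with miR-34 switched on is under 0.7 times the count with it off; inactive means the rest.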

A short description of assay [1]: sensitizers of A549 cells to miR-34 induction, primary screen, imaging, A549 dox-inducible miR-34, nuclei and caspase counts (AID 1347080). To be noted: A549 miR-34 inducible, Hoechst nuclei count, 48 h.
Assay [2] can be described thus: survival rescue of mitochondrial mutant cells in low glucose, primary screen, MELAS cybrids, Rieske KO mouse fibroblasts, CellTiter-Glo (AID 1508586;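 active means mean z-score across replicates of 1.96 or higher in either the MELAS or the Rieske mutant cell line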;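 further: z relative to plate mean and SD of compound and empty wells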). (ATP-based viability assays read luminescence as a measure of living cells.)
A short description of assay [3]: viability rescue of complex I mutant cybrids, primary screen, cell-based, galactose medium, ATP luminescence (AID 1645843;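 active means z-score of at least 1.8 in each of two replicates, scored against plate mean and spread of sample wells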;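 further: positive z means more ATP and so rescue of galactose-driven cybrid death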). To be noted: complex I mutant cybrid cells, 72 h, stronger effect = higher value.
The nature of assay [4]: liver-stage malaria parasite growth inhibition, primary screen, cell-based, HepG2, luciferase luminescence, HepG2 viability (AID 624349; in the data active means parasite load remaining mostly below about 12%, no sharp cut-off; inactive means mostly above about 10%;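 further: 100% = mean of DMSO negative control wells on the same plate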). The settings on record: P. berghei liver stage in HepG2, luciferase luminescence, concentration not given here; parasite load remaining: stronger effect = lower value; viability: measured here: HepG2 viability without parasites.
Where [5] appears, read: stronger effect = lower value, cell number ratio, induced over uninduced.
Setting [6] is: measured here: relative caspase fold change +Dox/-Dox.
Where [7] appears, read: measured here: total cells with miR-34 induction, stronger effect = lower value.
[8] abbreviates: measured here: total cells without miR-34 induction.
[9] abbreviates: MELAS cybrid survival, CellTiter-Glo 48 h, stronger effect = higher value.
Where [10] appears, read: Rieske KO mouse fibroblast survival, CellTiter-Glo 72 h.

In the case of `Cc1cc(-c2cccc3cccnc23)nc(N)n1`, the fold change in assay [1] (setting [5]) was 0.914 (inactive); in assay [1] (setting [6]) it was 1.55. The results for the cell count in assay [1] (setting [7]) and in assay [1] (setting [8]) were 9030 and 9880, respectively. Further, the z-score in assay [2] (setting [9]) is -0.012 (inactive); in assay [2] (setting [10]), -0.264; in assay [3] it was -0.525 (inactive).
Regarding `COCC1CCCN(Cc2cccc(-c3nc(-c4cccnc4)cc(=O)[nH]3)c2)C1` (stereo not drawn), the figures for the fold change in assay [1] (setting [5]) and in assay [1] (setting [6]) were 0.935 (inactive) and 1.11, respectively. Also, the cell count in assay [1] (setting [7]) came to 8420; in assay [1] (setting [8]), 9010. Further, the values for the z-score in assay [2] (setting [9]), in assay [2] (setting [10]) and in assay [3] were -0.479 (inactive), 0.644 and 0.175 (inactive), respectively.
As to `Cc1cc(NC(=O)Cn2ccc(-c3ncnn3C)n2)n(C2CCCCC2)n1`, the fold change in assay [1] (setting [5]) was 0.953 (inactive); in assay [1] (setting [6]) it was 1.19. Also, the cell count came out at 9860 in assay [1] (setting [7]) and 10400 in assay [1] (setting [8]). The z-score was 0.129 (inactive) in assay [2] (setting [9]), -0.435 in assay [2] (setting [10]) and -0.55 (inactive) in assay [3].
On to `CC(C)n1cc(-c2cc(C(=O)N(C)Cc3ccncc3)c3cc(F)ccc3n2)cn1`, for which the fold change is 0.953 (inactive) in assay [1] (setting [5]) and 1.49 in assay [1] (setting [6]). Moreover, the cell count in assay [1] (setting [7]) is 7910; in assay [1] (setting [8]), 8290. Moreover, the z-score in assay [2] (setting [9]) is -1.09 (inactive); in assay [2] (setting [10]) it was 0.3; in assay [3] it was -0.295 (inactive).
On to `Cc1nn(C)cc1-c1ccnc(NCC(C)Oc2cccnc2)n1` (stereo not drawn), for which the fold change in assay [1] (setting [5]) was 0.898 (inactive); in assay [1] (setting [6]), 1.28. The values for the cell count in assay [1] (setting [7]) and in assay [1] (setting [8]) were 8650 and 9640, respectively. In addition, the z-score was -0.961 (inactive) in assay [2] (setting [9]), 0.57 in assay [2] (setting [10]) and -0.525 (inactive) in assay [3].
For the molecule `Cc1ccc(NC(=O)C2CC23CCCCC3)cn1` (stereo not drawn), the fold change in assay [1] (setting [5]) is 0.887 (inactive); in assay [1] (setting [6]), 0.564. The cell count in assay [1] (setting [7]) turned out to be 8250; in assay [1] (setting [8]) it was 9300. Moreover, the z-score was -0.13 (inactive) in assay [2] (setting [9]), -0.332 in assay [2] (setting [10]) and -0.27 (inactive) in assay [3].
Regarding `CN(C)C(=O)c1cc(-c2[nH]ncc2-c2ccccc2)c[nH]1`, the fold change in assay [1] (setting [5]) was 0.875 (inactive); in assay [1] (setting [6]), 0.578. Also, the cell count in assay [1] (setting [7]) worked out at 7590; in assay [1] (setting [8]), 8680. Further, the z-score was 1.27 (inactive) in assay [2] (setting [9]), 0.199 in assay [2] (setting [10]) and -0.655 (inactive) in assay [3].
Consider `COCCn1cncc1CNc1nccc(-c2c(C)nn(C)c2C)n1`, for which the fold change is 0.881 (inactive) in assay [1] (setting [5]) and 0.975 in assay [1] (setting [6]). Besides, the cell count in assay [1] (setting [7]) was 8090; in assay [1] (setting [8]), 9180. The z-score in assay [2] (setting [9]) is -0.172 (inactive); in assay [2] (setting [10]), -0.0475; in assay [3], -0.325 (inactive).
Turning to `c1ccc(CN2CCC(Nc3ncnc4sccc34)CC2)nc1`, the fold change in assay [1] (setting [5]) was 0.895 (inactive); in assay [1] (setting [6]), 1.42. The cell count in assay [1] (setting [7]) was determined as 5240; in assay [1] (setting [8]) it was 5860. Also, the z-score in assay [2] (setting [9]) is -0.277 (inactive); in assay [2] (setting [10]) it was -0.421; in assay [3] it was -0.58 (inactive).
On to `O=C(O)c1cccnc1Nc1ccc(Cl)cc1`, for which the fold change was 1.17 (inactive) in assay [1] (setting [5]) and 0.619 in assay [1] (setting [6]). The cell count in assay [1] (setting [7]) was 5660; in assay [1] (setting [8]), 4840. The z-score in assay [2] (setting [9]) was -0.775 (inactive); in assay [2] (setting [10]) it was -0.287; in assay [3] it was 0.845 (inactive).
With `CCCn1ncc(-c2ccnc(NC3CC(C)(C)NC(C)(C)C3)n2)c1C`, the fold change is 0.919 (inactive) in assay [1] (setting [5]) and 0.965 in assay [1] (setting [6]). The cell count in assay [1] (setting [7]) amounted to 8450; in assay [1] (setting [8]) it was 9200. For the same molecule, the z-score in assay [2] (setting [9]) is 0.278 (inactive); in assay [2] (setting [10]), 0.593; in assay [3], 0.33 (inactive).
On to `Cc1nn(C)c(C)c1-c1ccnc(N(C)Cc2cc(-c3ccccn3)no2)n1`, for which the fold change in assay [1] (setting [5]) was 0.81 (inactive); in assay [1] (setting [6]), 1.13. The values for the cell count in assay [1] (setting [7]) and in assay [1] (setting [8]) were 6820 and 8420, respectively. In addition, the z-score is -0.553 (inactive) in assay [2] (setting [9]), 0.716 in assay [2] (setting [10]) and -0.45 (inactive) in assay [3].
As for `COc1ccc(CCC(=O)O)cc1OC`, the fold change in assay [1] (setting [5]) is 0.922 (inactive); in assay [1] (setting [6]) it was 0.518. For the same molecule, the results for the cell count in assay [1] (setting [7]) and in assay [1] (setting [8]) were 8510 and 9240, respectively. Besides, the figures for the z-score in assay [2] (setting [9]), in assay [2] (setting [10]) and in assay [3] were -0.767 (inactive), -0.44 and -0.02 (inactive), respectively.
Consider `Cc1nc2cc(C(=O)N(C)Cc3cc(-c4cccnc4)no3)ccc2s1`, for which the fold change in assay [1] (setting [5]) was 0.86 (inactive); in assay [1] (setting [6]), 2.36. For the same molecule, the cell count in assay [1] (setting [7]) was found to be 6380; in assay [1] (setting [8]), 7420. Besides, the z-score is -0.957 (inactive) in assay [2] (setting [9]), -0.223 in assay [2] (setting [10]) and -0.55 (inactive) in assay [3].
For the molecule `Fc1ccc(CC2CCNCC2)cc1`, the fold change in assay [1] (setting [5]) was 0.856 (inactive); in assay [1] (setting [6]), 0.77. For the same molecule, the figures for the cell count in assay [1] (setting [7]) and in assay [1] (setting [8]) were 8200 and 9580, respectively. In addition, the z-score in assay [2] (setting [9]) is -0.906 (inactive); in assay [2] (setting [10]) it was 0.0714; in assay [3] it was 0.525 (inactive).
On to `Nc1nc2cc(C(=O)N3CCN(C(=O)c4ccco4)CC3)ccc2s1`, for which the fold change in assay [1] (setting [5]) is 0.879 (inactive); in assay [1] (setting [6]), 1.74. The cell count in assay [1] (setting [7]) worked out at 8870; in assay [1] (setting [8]) it was 10100. Also, the z-score in assay [2] (setting [9]) was -0.277 (inactive); in assay [2] (setting [10]), -0.24; in assay [3], -0.565 (inactive).
Consider `CC(C)NC[C@@H](O)c1ccc(O)c(O)c1`, for which the parasite load remaining in assay [4] is 67.9% (inactive). Moreover, the viability (as a rule, a read-out of living cells in per cent, often relative to untreated cells) in assay [4] is 93.2%. Besides, the fold change in assay [1] (setting [5]) was 1.04 (inactive) and 0.887 (inactive); in assay [1] (setting [6]) it was 1.51 and 1.13. The cell count in assay [1] (setting [7]) was 10500 and 9200; in assay [1] (setting [8]), 10100 and 10400. Also, the figures for the z-score in assay [2] (setting [9]), in assay [2] (setting [10]) and in assay [3] were 0.464 (inactive), -0.759 and -1.29 (inactive), respectively.
For `CN1[C@@H](C[C@H](O)c2ccccc2)CCC[C@H]1CC(=O)c1ccccc1`, the parasite load remaining in assay [4] was 53.1% (inactive). The viability in assay [4] is 128%. The fold change was 0.934 (inactive) in assay [1] (setting [5]) and 1.15 in assay [1] (setting [6]). In addition, the values for the cell count in assay [1] (setting [7]) and in assay [1] (setting [8]) were 9500 and 10200, respectively. Moreover, the z-score in assay [2] (setting [9]) is -0.675 (inactive); in assay [2] (setting [10]) it was -0.32; in assay [3] it was 0.205 (inactive).
For the molecule `CC(=O)OC1C=C2C(Cl)=C[C@@H]3[C@H](CC[C@@]4(C)[C@H]3CC[C@]4(OC(C)=O)C(C)=O)[C@@]2(C)CC1` (stereo partly drawn), in assay [4], the parasite load remaining is 9.03% (inactive). The viability in assay [4] is 64%. The fold change in assay [1] (setting [5]) was 0.729 (inactive); in assay [1] (setting [6]), 1.61. Besides, the results for the cell count in assay [1] (setting [7]) and in assay [1] (setting [8]) were 7220 and 9910, respectively. Also, the z-score was 0.137 (inactive) in assay [2] (setting [9]), 1.01 in assay [2] (setting [10]) and 0.185 (inactive) in assay [3].
With `CNC1(C)[C@H]2CC[C@H](C2)C1(C)C` (stereo partly drawn), the parasite load remaining in assay [4] is 95.3% (inactive). In assay [4], the viability turned out to be 108%. For the same molecule, the fold change is 0.905 (inactive) in assay [1] (setting [5]) and 1.29 in assay [1] (setting [6]). Moreover, the cell count in assay [1] (setting [7]) is 9940; in assay [1] (setting [8]), 11000. In addition, the z-score in assay [2] (setting [9]) was 0.54 (inactive); in assay [2] (setting [10]), -0.569; in assay [3], 0.66 (inactive).
